Compound activity as filed in PubChem.
aSyn 5UTR act: Activators via SNCA 5'UTR binding, MLPCN | AID 1814, 2009 | activity score, % (tested at 7.5 µM), hits read low | hit rate 7.1% among 300,000 | alpha-synuclein 5'UTR reporter, activators screen; in the data active = activity score below about -60%
Each line names hits and unclear results; the compound was inactive in the other large screens. Only a sample is shown.

O=C1C(Cl)=C(Nc2ccccc2O)C(=O)N1c1ccccc1	aSyn 5UTR act -93.5
Cc1ccc2oc(-c3cccc(NC(=O)Cn4cnc5c(=O)n(C)c(=O)n(C)c54)c3)nc2c1	aSyn 5UTR act -119
COc1cc2c(cc1NCc1ccccn1)oc1ccccc12	aSyn 5UTR act -153.5
Cc1sc2ncnc(N/N=C/c3ccccc3O)c2c1C	none
Cc1ccnc(NC(=S)NC(=O)c2cncc(Br)c2)c1	aSyn 5UTR act -81.0
Fc1ccc(NC(=S)NN=C2CCCCCC2)cc1	aSyn 5UTR act -75
COc1cc(C(=S)N2CCCC2)ccc1OS(=O)(=O)c1ccc(NC(C)=O)cc1	aSyn 5UTR act -64
Cc1occc1C(=O)Nc1cccc(C(=O)O)c1	aSyn 5UTR act -85
O=[N+]([O-])c1cc(Cl)cc2c1nc(NCCO)c1ccccc12	aSyn 5UTR act -207
COCCn1c(SCc2nc3ccccc3s2)nc2ccccc21	aSyn 5UTR act -144
CCOc1cc(/C=C2\N=C(C)OC2=O)cc(Br)c1OCC(=O)OC	aSyn 5UTR act -64.0
CCn1c(-c2ccc(F)cc2)cnc1SCC(=O)N1CCc2ccccc21	aSyn 5UTR act -85
CCn1c(-c2cccnc2Cl)nc2cc(Cl)c(Cl)cc21	aSyn 5UTR act -119
O=C(NNC(=O)c1cnccn1)c1ccc(Cl)c(Cl)c1	none
CCN1C(=S)SC(=O)C1=C1C=C(C)N(CCO)C(C)=C1	aSyn 5UTR act -165.2
Cc1ccc(Nc2nc(N)nc(CSCCO)n2)cc1	aSyn 5UTR act -111.5
CCC(C)N1C(=O)S/C(=C/c2ccc(N3CCOCC3)cc2C)C1=O (stereo not drawn)	aSyn 5UTR act -167
COc1ccc(C)cc1N(C(=O)COc1ccccc1)c1nc2ccccc2s1	aSyn 5UTR act -92
COc1ccc(C(NC(=O)C(C)C)c2ccc3cccnc3c2O)cc1 (stereo not drawn)	none
CC(C)(C)OC(=O)N/N=C\c1ccc[nH]1	aSyn 5UTR act -77
O=[N+]([O-])c1ccc(-c2nc(-c3ccncc3)no2)cc1	aSyn 5UTR act -74
CC(=O)n1cc(/C=N/NC(=O)c2ccc(Cl)cc2)c2ccccc21	aSyn 5UTR act -69.1
CSc1cccc(NC(=O)c2cnccn2)c1	aSyn 5UTR act -69
CCCn1nnc(NC(=O)c2ccc(Cl)cc2Cl)n1	aSyn 5UTR act -115
COc1ccc(C(=O)Nc2ccc(N3CCN(C)CC3)cc2)cc1	aSyn 5UTR act -164.6
Cc1cc(NC(=O)c2ccc(Cl)cc2)no1	aSyn 5UTR act -106.8
Cc1cccc(OCc2nc(-c3nonc3N)no2)c1C	aSyn 5UTR act -144
c1ccc2oc(-c3ccn[nH]3)cc2c1	aSyn 5UTR act -120
COc1ccc(-n2c(O)c(/C=N/Nc3nc(C)cc(C)n3)c3ccccc3c2=O)cc1OC	none
CCOc1ccc(/C=N/Nc2ccccn2)cc1OC	aSyn 5UTR act -177
O=C(Cn1ncc(Cl)c(Cl)c1=O)N1CCOCC1	aSyn 5UTR act -62
Cn1c(SCc2c(Cl)cccc2Cl)nnc1-c1cccs1	aSyn 5UTR act -61.6
Cc1c(-c2ccc(Cl)cc2)[n+](=O)c(-c2ccccc2)cn1[O-]	aSyn 5UTR act -118
O=C(Nc1cccc(F)c1)N1CCC(c2ccccc2)CC1	aSyn 5UTR act -109
CCN1CCN(Cc2ccc(NC(=O)Nc3ccc(OC)cc3)cc2)CC1	aSyn 5UTR act -73.7
O=C(Nc1nc(-c2ccc3c(c2)OCCO3)cs1)c1ccco1	aSyn 5UTR act -77
Cc1ccc(NC(=O)c2ccc3nc[nH]c3c2)nc1	aSyn 5UTR act -95.8
COc1ccc(/C=C2/C(=O)N(c3ccccc3)N=C2C)cc1	none
Cc1cccc(-c2nc3cc(NC(=O)C4CCCO4)ccc3o2)c1 (stereo not drawn)	none
O=C(Nc1ncc([N+](=O)[O-])s1)c1ccco1	aSyn 5UTR act -98
Cc1cccc(C(=O)Nc2ccc(O)cc2)c1	aSyn 5UTR act -98.2
Nc1nonc1-c1noc(COc2ccccc2Cl)n1	aSyn 5UTR act -162
Cc1ccc(C)c(OCC(=O)Nc2cccc(C(=O)O)c2)c1C	aSyn 5UTR act -110
O=C(CSc1n[nH]c(-c2ccccn2)n1)Nc1ccc(Cl)cc1	none
CCCCCCOc1ccc(OCC(O)CN2C(=O)NC(C)(C)C2=O)cc1 (stereo not drawn)	aSyn 5UTR act -128
CC(C)Cc1cc(C(=O)Nc2ccc3c(c2)OCO3)no1	aSyn 5UTR act -183.8
Nc1nc(Nc2ccccc2F)sc1C(=O)c1ccccc1	aSyn 5UTR act -188
CC(C)/C(=N/Nc1ccccc1[N+](=O)[O-])c1ccccc1	aSyn 5UTR act -85.6
COc1ccc2[nH]cc(C(=O)NCCc3ccccc3)c(=O)c2c1	aSyn 5UTR act -71
Oc1ccccc1/C=N/Nc1cccc2cccnc12	aSyn 5UTR act -234
O=C(NCc1ccccc1)c1cccc(COc2ccc(Cl)cc2)c1	aSyn 5UTR act -162
O=C1N=C(N2CCCCC2)S/C1=C\c1ccc(Br)cc1	aSyn 5UTR act -128
O=C1c2ccccc2C(=O)N1CCSc1ccccc1	aSyn 5UTR act -191
CCn1c(CNc2ccc(OC)cc2)nnc1SCC(=O)N1CCCc2ccccc21	aSyn 5UTR act -70
O=C(c1cc2ccccc2o1)c1nc2c(n1O)CCCCC2	aSyn 5UTR act -73
COc1ccc(/C=C/C(=O)c2cc3c(cc2N)OCO3)cc1	aSyn 5UTR act -183
COc1cccc(-c2cc(C(=O)N3CCCCC3C)no2)c1 (stereo not drawn)	aSyn 5UTR act -162
CCCS/C(N)=N/N=C/c1ccccc1O	aSyn 5UTR act -198.1
O=[N+]([O-])c1ccc(S(=O)(=O)Nc2cccc(-c3ccc(N4CCOCC4)nn3)c2)cc1	aSyn 5UTR act -83
O=C(NOCc1ccccc1)c1ccccc1	aSyn 5UTR act -92
Cc1ccc(-c2noc(C3CCN(S(C)(=O)=O)CC3)n2)o1	aSyn 5UTR act -67
CCOC(=O)C1(Cc2cccc(Cl)c2)CCCN(C(=O)c2ccnn2C)C1 (stereo not drawn)	aSyn 5UTR act -85
CC(/C=C/c1ccccc1F)=N\NC(=O)c1ccccc1	aSyn 5UTR act -143.7
CC(C)(C)c1ccc(NC(=O)COC(=O)C2(C)CC2(Cl)Cl)cc1 (stereo not drawn)	aSyn 5UTR act -138.1
Cc1ccc(C(=O)c2nc3c(n2O)CCCC3)cc1	aSyn 5UTR act -86
COc1ccc(NC(=O)c2cc(-c3ccccc3Cl)on2)cc1	aSyn 5UTR act -125.4
CC(=O)Nc1cccc(-c2csc(Nc3ncccn3)n2)c1	aSyn 5UTR act -169.8
CCOC(=O)c1cccc(NC(=O)c2cncc(Br)c2)c1	aSyn 5UTR act -82
COc1ccc2oc(=O)c(-c3csc(Nc4cccc(O)c4)n3)cc2c1	aSyn 5UTR act -76
CC(C)(C)c1ccc(C(=O)Nc2ccc(F)cc2)s1	aSyn 5UTR act -140
CCCNC(=O)c1ccc2c(=O)c(O)c(-c3ccc(OC)cc3)[nH]c2c1	none
Cc1c(C(=O)NCCCN2CCCCC2)oc2ccc3c(c12)C(O)CC1(CCCCC1)O3 (stereo not drawn)	none
CCOc1ccc(/C=C/C(=O)Nc2cccc(C(C)=O)c2)cc1	aSyn 5UTR act -151
O=C(Nc1nc2ccccc2[nH]1)c1ccc(Cl)c(S(=O)(=O)N2CCCC2)c1	aSyn 5UTR act -148
COc1ccccc1C(=O)Nc1nnc(-c2ccco2)s1	aSyn 5UTR act -168
CN(C(=O)c1ccco1)c1nc(-c2ccc(Cl)cc2)cs1	aSyn 5UTR act -139.8
CCN(CC)c1ccc(C=N/C(C#N)=C(\N)C#N)cc1	aSyn 5UTR act -138.1
Cc1cccc(-c2cccc(NC(=O)C3CCCN(C(=O)c4csc(C)n4)C3)c2)c1 (stereo not drawn)	aSyn 5UTR act -70
CC1CCN(C(=O)CSc2nnc(-c3cccs3)o2)CC1	aSyn 5UTR act -79.3
Cc1cccc(C(=O)Nc2ccc(C(=O)c3ccccc3)cc2)c1	aSyn 5UTR act -106.1
Oc1ccccc1CNc1cnc2ccccc2c1	aSyn 5UTR act -260
Cc1ccc(C(=O)CSc2nsc(C)c2C#N)cc1	aSyn 5UTR act -149
